From PubChem BioAssay (NCI)
The panel holds about 83,000 compounds, 20% with a hit somewhere; the sample as a whole holds those more often.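 Compound tested at a single concentration for 48 hours in 96-well plates; a percent growth value below 10 was scored as active.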 Activity calls are given as the source filed them.

What follows are compounds tested on MOLT-4 leukemia (assay: NCI-60 one-dose screen, 48 h (100 = growth as untreated, 0 = no growth, -100 = all killed)). Conditions: 10 µM unless noted.

Compound | growth
C(=C\c1cn(-c2ccccc2)nc1-c1ccccc1)/c1nnc(-c2c[nH]c3ccccc23)o1 | 69.4% (inactive)
Nc1c(C(=O)Nc2ccccn2)sc2nc3c(cc12)C(=O)CCC3 | 69.7% (inactive)
C=C1C(=O)O[C@H]2[C@H]1CC/C(COC(=O)CCCCCCC(=O)OC/C1=C/CC[C@@]3(C)O[C@H]3[C@H]3OC(=O)C(=C)[C@@H]3CC1)=C\CC[C@@]1(C)O[C@@H]21 | 2.4% (active)
O=C(Nc1ccc2ncnc(Nc3ccc(F)c(Cl)c3)c2c1)c1ccccc1 | 63.4% (inactive)
O=C(NC[C@H](O)CN1CCc2ccccc2C1)c1cc(NC2COC2)ncn1 | 88% (inactive)

The compounds below were run on SR leukemia in the same assay as above. Conditions: 10 µM unless noted.

Compound | growth
COC(=O)c1nc(-c2ccccc2)oc1S(=O)(=O)n1nc(-c2ccccc2)cc1N | 1.74% (active)
COc1ccc(C(=O)c2cc(OC)c(C)c(OC)c2)cc1OC(=O)CCl | 12.5% (inactive)
CC(=O)c1cnc(-c2ccccc2)nc1CBr | -20.9% (active)
O=C1CC23OC4ON=C(Br)C4C2C(O)c2ccccc2N13 (stereo not drawn) | 107% (inactive)
COc1ccc(C(=S)c2cc(OC)c(OC)c(OC)c2)cc1OC(=O)CCl | 11% (inactive)
COc1ccc2oc(=O)cc(-c3c(C#N)c(N)n4nc(N)c(C#N)c4c3C#N)c2c1 | 115% (inactive)
O=C(Nc1cc(Br)ccn1)c1cc2cc(Nc3nc(-c4ccccc4)nc4ccccc34)ccc2oc1=O | 82.2% (inactive)
CC1CCCN(CCCCCOc2ccc3oc4ccc(Cl)cc4c(=O)c3c2)C1 (stereo not drawn) | 21% (inactive)
COc1cc(C2=NNC(c3ccc(N(C)C)cc3)C2)cc(OC)c1OC (stereo not drawn) | -5.74% (active)
Cn1c2ccccc2c2c(OC(=O)c3ccccc3)c3c(nc21)-c1ccccc1C3 | 91.7% (inactive)
COc1cc(C(C)c2ccc3c(ccn3C)c2)cc(OC)c1OC (stereo not drawn) | 13.8% (inactive)
CC(=O)OCC1SC(OC(C)=O)C(NC(=O)/C=C/CCl)C(OC(C)=O)C1OC(C)=O (stereo not drawn) | 86.2% (inactive)
C[C@H]1[C@H](C)CC[C@]2(C(=O)OCCCC[P+](c3ccccc3)(c3ccccc3)c3ccccc3)CC[C@]3(C)C(=CC[C@@H]4[C@@]5(C)CC[C@H](OC(=O)C(Cl)Cl)C(C)(C)[C@@H]5CC[C@]43C)[C@H]12 | -49.4% (active)
O=C1C(=O)c2c(nc3ccc(C(F)(F)F)cn23)-c2ccccc21 | -5.53% (active)
COc1ccc2[nH]c(-c3ccccc3)c(C=C(C#N)C#N)c2c1 | -5.05% (active)
NC(=N\N=C\c1ccccc1O)/C(N)=N/N=C/c1ccccc1O | 71.2% (inactive)
Cc1ccc(-c2nc(C#N)c(S(=O)(=O)N(C)CCO)o2)cc1 | 10.8% (inactive)
CC[C@H](Nc1ncnc2nc[nH]c12)c1nc2cccc(CC(=O)c3ccc(C(=O)NO)cc3)c2c(=O)n1-c1ccccc1 | 67.6% (inactive)
NC(=O)c1ccc2nc3c(n2c1)C(=O)C(=O)c1ccccc1-3 | -4.89% (active)

Compound | growth
COc1cccc(C(=O)OCCn2nc3c4c(cccc42)C(=O)c2ccccc2-3)c1O | 21.2% (inactive)
COc1ccc(C(C)c2cc(OC)c(OC)c(OC)c2)cc1 (stereo not drawn) | 13.3% (inactive)
C#C[C@@]1(O)[C@@H](CO)O[C@@H](n2ccc3c(N)ncnc32)[C@@H]1O | 12.1% (inactive)
COc1cc(NC(=O)COc2cc(C)nc3ccc(OC)cc23)cc(OC)c1 | -8.57% (active)
CN1CCN(C(=O)[C@@]2(C)CC[C@]3(C)CC[C@]4(C)C(=CC[C@@H]5[C@@]6(C)CC[C@H](OC(=O)c7cccnc7)C(C)(C)[C@@H]6CC[C@]54C)[C@@H]3C2)CC1 | -26.9% (active)
NS(=O)(=O)c1ccc(N2Cc3cc(Cl)ccc3OC3=C2C(=O)N(CC2CCCCC2)C3=O)cc1 | -43.4% (active)
CCCCc1nc(Cl)c(C2CC(c3ccc(Cl)cc3)=NN2c2cc(Cl)cc(Cl)c2)[nH]1 (stereo not drawn) | 61.8% (inactive)
C[C@H]1[C@H](C)CC[C@]2(C(=O)OCCOCCOCC[P+](c3ccccc3)(c3ccccc3)c3ccccc3)CC[C@]3(C)C(=CC[C@@H]4[C@@]5(C)CC[C@H](OC(=O)C(Cl)Cl)C(C)(C)[C@@H]5CC[C@]43C)[C@H]12 | -33.5% (active)
C=C(C)[C@@H]1CC[C@]2(C(=O)N3CCN(C)CC3)CC[C@]3(C)[C@H](CC[C@@H]4[C@@]5(C)C/C(=C/c6ccco6)C(=O)C(C)(C)[C@@H]5CC[C@]43C)[C@@H]12 | -21.9% (active)
Clc1ccc2c(NCCCNC3CCCCC3)ccnc2c1 | 46.8% (inactive)
CCSc1nc(Cl)c(C#N)c(-c2ccc(F)cc2)n1 | 3.84% (active)
COc1cc2c(cc1OCCCOc1cc3c(cc1OC)C(=O)N1CC(F)(F)C[C@H]1C=N3)N=C[C@@H]1CC(F)(F)CN1C2=O | -12.1% (active)
CN1CCN(CC#CCOC(=O)CNC(=O)[C@]23CCC(C)(C)C[C@H]2C2=CC[C@@H]4[C@@]5(C)CC[C@H](O)C(C)(C)[C@@H]5CC[C@@]4(C)[C@]2(C)CC3)CC1 | 7.96% (active)
COc1cc(C(=O)N2CCN(c3ccccc3OC)CC2)c(NC(=O)c2cnccn2)cc1OCc1ccccc1 | 60.7% (inactive)
C(=C\c1cn(-c2ccccc2)nc1-c1ccccc1)/c1nnc(-c2c[nH]c3ccccc23)o1 | 48.1% (inactive)
Nc1c(C(=O)Nc2ccccn2)sc2nc3c(cc12)C(=O)CCC3 | 40.6% (inactive)
C=C1C(=O)O[C@H]2[C@H]1CC/C(COC(=O)CCCCCCC(=O)OC/C1=C/CC[C@@]3(C)O[C@H]3[C@H]3OC(=O)C(=C)[C@@H]3CC1)=C\CC[C@@]1(C)O[C@@H]21 | -2.74% (active)
O=C(Nc1ccc2ncnc(Nc3ccc(F)c(Cl)c3)c2c1)c1ccccc1 | 66.7% (inactive)
O=C(NC[C@H](O)CN1CCc2ccccc2C1)c1cc(NC2COC2)ncn1 | 97.2% (inactive)
